Several values for one entry are separate records, joined by “and”; a condition that tells them apart may be missing. Equal values may be shown once. Activity calls are given as the source filed them.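 How the source made its calls: active means compounds killing one labelled cell type while sparing the other, by normalised counts and ratio limits, not self-fluorescent; inactive means the rest.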
assay: differential killing of epithelial or mesenchymal cells, primary screen, imaging, PC-3E GFP, TEM4-18 mCherry, co-culture (AID 1345086); settings: imaging cell counts, at 1 µM, actives lie on both sides, counts scaled to control wells, 1 = unselective;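 further: cells exposed to compound for 72 h before imaging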;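 on red/green cell ratio (normalised): normalised mesenchymal count divided by normalised epithelial count so high means epithelial killing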

Row | SMILES | red/green cell ratio (normalised)
1 | O=c1cc[nH]c(=S)[nH]1 | 0.81 (inactive)
2 | Oc1c(I)cc(I)c2cccnc12 | 1.31 (inactive)
3 | O=C1C(O)=C(O)C(=O)C(O)=C1O | 1.1 (inactive)
4 | CC(=O)Nc1c(I)cc(I)c(C(=O)O)c1I | 0.94 (inactive)
5 | NC(N)=NCCN1CCCCCCC1 | 1.06 (inactive)
6 | Cc1ccc2c(Cl)cc(Cl)c(O)c2n1 | 0.8 (inactive)
7 | CN1CCN(c2cc3c(cc2F)c(=O)c(C(=O)O)cn3-c2ccc(F)cc2)CC1 | 1.21 (inactive) and 1.18 (inactive)
8 | O=c1[nH]cnc2nc[nH]c12 | 1.25 (inactive)
9 | C[n+]1cc2c3c(ccc2c2ccc4cc5c(cc4c21)OCO5)OCO3 | 1.2 (inactive)
10 | CC1(C)OC(=O)NC1=O | 1.18 (inactive)
11 | CCCCCCCCCCCCCCCCCCOCC(O)CO (stereo not given) | 1 (inactive)
12 | CCCCCCOc1ccccc1C(N)=O | 1 (inactive)
13 | O=C(CCCN1CCN(c2ccccn2)CC1)c1ccc(F)cc1 | 1.1 (inactive)
14 | CCN(CC)C(C)CN1c2ccccc2Sc2ccccc21 (stereo not given) | 0.85 (inactive)
15 | CCN(CC)CCNC(=O)c1ccc(NC(C)=O)cc1 | 1.26 (inactive)
16 | CO/N=C1\CN(c2nc3c(cc2F)c(=O)c(C(=O)O)cn3C2CC2)CC1CN (stereo not given) | 0.94 (inactive)
17 | CCC(=O)O[C@H]1[C@H](O[C@@H]2[C@@H](C)[C@H](O[C@H]3C[C@@](C)(OC)[C@@H](O)[C@H](C)O3)[C@@H](C)C(=O)O[C@H](CC)[C@@](C)(O)[C@H](O)[C@@H](C)C(=O)[C@H](C)C[C@@]2(C)O)O[C@H](C)C[C@@H]1N(C)C | 1.04 (inactive)
18 | CCN(CCCCOC(=O)c1ccc(OC)c(OC)c1)C(C)Cc1ccc(OC)cc1 (stereo not given) | 1.1 (inactive)
19 | CC(=O)Oc1cccc(O)c1 | 1.21 (inactive)
20 | CC(=O)OC/C=C(C)/C=C/C=C(C)/C=C/C1=C(C)CCCC1(C)C | 0.94 (inactive)

Row | SMILES | red/green cell ratio (normalised)
21 | CN1CCN(CC(=O)N2c3ccccc3C(=O)Nc3cccnc32)CC1 | 0.9 (inactive)
22 | Cc1cc(=O)n(-c2ccccc2)n1C | 1.02 (inactive)
23 | COc1ccc(C(=O)c2ccccc2O)c(O)c1 | 1.27 (inactive)
24 | Nc1nccs1 | 0.78 (inactive)
25 | C[N+]12CCC(CC1)C(OC(=O)C(O)(c1ccccc1)c1ccccc1)C2 (stereo not given) | 1.14 (inactive)
26 | CCCCCC(C)N (stereo not given) | 1.26 (inactive)
27 | CC(CN(C)C)CN1c2ccccc2CCc2ccccc21 (stereo not given) | 1.03 (inactive)
28 | C[C@H](N)[C@H](O)c1cccc(O)c1 | 1.4 (inactive)
29 | NCCCC[C@H](N[C@@H](CCc1ccccc1)C(=O)O)C(=O)N1CCC[C@H]1C(=O)O | 1.65 (inactive)
30 | C/C=C1\[C@H]2C=C(C)C[C@]1(N)c1ccc(=O)[nH]c1C2 | 1.22 (inactive)
31 | Nc1ccc(C(=O)O)cc1 | 1 (inactive)
32 | Cc1c(C(N)=O)cc([N+](=O)[O-])cc1[N+](=O)[O-] | 0.99 (inactive)
33 | CCCCNc1ccc(C(=O)OCCN(C)C)cc1 | 1.19 (inactive)
34 | O=C(O)c1cc(=O)c2ccccc2o1 | 0.88 (inactive)
35 | COc1cc(OC)cc(OC)c1 | 0.87 (inactive)
36 | CC1(C)S[C@@H]2[C@H](NC(=O)[C@H](N)c3ccccc3)C(=O)N2[C@H]1C(=O)O | 0.91 (inactive)
37 | C=Cc1c(C)c2cc3[nH]c(cc4nc(cc5nc(cc1[nH]2)C(C)=C5CCC(=O)O)C(CCC(=O)O)=C4C)c(C)c3C=C | 1.18 (inactive)
38 | Cc1cc(C)cc(OCC2CNC(=O)O2)c1 (stereo not given) | 1.5 (inactive)
39 | Oc1ccc(Cl)c2cccnc12 | 1.13 (inactive)
40 | CC(=O)Oc1ccc(C(c2ccc(OC(C)=O)cc2)c2ccccn2)cc1 | 0.85 (inactive)

same assay, conditions: imaging cell counts, measured here: epithelial PC-3E GFP cell survival, at 1 µM

Row | SMILES | normalised cell number
41 | O=c1cc[nH]c(=S)[nH]1 | 1.32
42 | Oc1c(I)cc(I)c2cccnc12 | 1.01
43 | O=C1C(O)=C(O)C(=O)C(O)=C1O | 1.02
44 | CC(=O)Nc1c(I)cc(I)c(C(=O)O)c1I | 1.19
45 | NC(N)=NCCN1CCCCCCC1 | 1.17
46 | Cc1ccc2c(Cl)cc(Cl)c(O)c2n1 | 1.22
47 | CN1CCN(c2cc3c(cc2F)c(=O)c(C(=O)O)cn3-c2ccc(F)cc2)CC1 | 0.99 and 0.72
48 | O=c1[nH]cnc2nc[nH]c12 | 0.95
49 | C[n+]1cc2c3c(ccc2c2ccc4cc5c(cc4c21)OCO5)OCO3 | 0.84
50 | CC1(C)OC(=O)NC1=O | 1.2
51 | CCCCCCCCCCCCCCCCCCOCC(O)CO (stereo not given) | 0.96
52 | CCCCCCOc1ccccc1C(N)=O | 0.94
53 | O=C(CCCN1CCN(c2ccccn2)CC1)c1ccc(F)cc1 | 1.11
54 | CCN(CC)C(C)CN1c2ccccc2Sc2ccccc21 (stereo not given) | 1.09
55 | CCN(CC)CCNC(=O)c1ccc(NC(C)=O)cc1 | 0.89
56 | CO/N=C1\CN(c2nc3c(cc2F)c(=O)c(C(=O)O)cn3C2CC2)CC1CN (stereo not given) | 1.32
57 | CCC(=O)O[C@H]1[C@H](O[C@@H]2[C@@H](C)[C@H](O[C@H]3C[C@@](C)(OC)[C@@H](O)[C@H](C)O3)[C@@H](C)C(=O)O[C@H](CC)[C@@](C)(O)[C@H](O)[C@@H](C)C(=O)[C@H](C)C[C@@]2(C)O)O[C@H](C)C[C@@H]1N(C)C | 1.08
58 | CCN(CCCCOC(=O)c1ccc(OC)c(OC)c1)C(C)Cc1ccc(OC)cc1 (stereo not given) | 0.88
59 | CC(=O)Oc1cccc(O)c1 | 1.1
60 | CC(=O)OC/C=C(C)/C=C/C=C(C)/C=C/C1=C(C)CCCC1(C)C | 1

Row | SMILES | normalised cell number
61 | CN1CCN(CC(=O)N2c3ccccc3C(=O)Nc3cccnc32)CC1 | 1.08
62 | Cc1cc(=O)n(-c2ccccc2)n1C | 1.24
63 | COc1ccc(C(=O)c2ccccc2O)c(O)c1 | 1.28
64 | Nc1nccs1 | 1.25
65 | C[N+]12CCC(CC1)C(OC(=O)C(O)(c1ccccc1)c1ccccc1)C2 (stereo not given) | 1.17
66 | CCCCCC(C)N (stereo not given) | 0.94
67 | CC(CN(C)C)CN1c2ccccc2CCc2ccccc21 (stereo not given) | 1.32
68 | C[C@H](N)[C@H](O)c1cccc(O)c1 | 0.79
69 | NCCCC[C@H](N[C@@H](CCc1ccccc1)C(=O)O)C(=O)N1CCC[C@H]1C(=O)O | 0.22
70 | C/C=C1\[C@H]2C=C(C)C[C@]1(N)c1ccc(=O)[nH]c1C2 | 0.97
71 | Nc1ccc(C(=O)O)cc1 | 1.02
72 | Cc1c(C(N)=O)cc([N+](=O)[O-])cc1[N+](=O)[O-] | 0.91
73 | CCCCNc1ccc(C(=O)OCCN(C)C)cc1 | 1.07
74 | O=C(O)c1cc(=O)c2ccccc2o1 | 0.88
75 | COc1cc(OC)cc(OC)c1 | 1.26
76 | CC1(C)S[C@@H]2[C@H](NC(=O)[C@H](N)c3ccccc3)C(=O)N2[C@H]1C(=O)O | 1.22
77 | C=Cc1c(C)c2cc3[nH]c(cc4nc(cc5nc(cc1[nH]2)C(C)=C5CCC(=O)O)C(CCC(=O)O)=C4C)c(C)c3C=C | 0.8
78 | Cc1cc(C)cc(OCC2CNC(=O)O2)c1 (stereo not given) | 0.43
79 | Oc1ccc(Cl)c2cccnc12 | 1.27
80 | CC(=O)Oc1ccc(C(c2ccc(OC(C)=O)cc2)c2ccccn2)cc1 | 1.24
